# Screens from PubChem BioAssay.
# Compounds with a hit are over-represented: about 11% of the library has one in this group of screens.
# AMA1 RON2 block = inhibitors of Plasmodium falciparum AMA1-RON2 interaction; 0.2% of 360,000 active; AID 720542; AlphaScreen AMA1-biotinylated RON2 peptide binding; Potency, µM (highest dose often 58.2 µM), usual class: inhibitors; further: nearly all actives have a fitted effect of over 45% in size
#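 AMA1 (3D7) with his tag at 25 nM final met compounds first, then biotinylated RON2 peptide at 25 nM; detection used donor plus acceptor beads, 10 µg/mL apiece, read by AlphaScreen after 30 min at room temperature.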
# Pf growth 48h = inhibits P. falciparum growth in the first generation, 48 h | P. falciparum luciferase growth in erythrocytes, 48 h | 5.9% of 310,000 active | Potency, µM (top dose mostly 28.7 µM), usual class: inhibitors
#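 First compound was added to culture medium, then infected red cells at 0.1% parasitemia and 2% hematocrit (final). After incubation at 37 C under 5% CO2, luciferase detection reagent was dispensed and light output recorded.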
# AmpC inh no detg = inhibitors of E. coli AmpC beta-lactamase without detergent; 0.52% of 330,000 active; AmpC nitrocefin hydrolysis, absorbance 480 nm, 0.0001% Triton; Potency, µM (series often up to 57.1 µM), hits mostly inhibitors; AID 485341; P00811; further: nearly all actives have a fitted effect of over 20% in size
# Target sequence (P00811 whole entry, looked up): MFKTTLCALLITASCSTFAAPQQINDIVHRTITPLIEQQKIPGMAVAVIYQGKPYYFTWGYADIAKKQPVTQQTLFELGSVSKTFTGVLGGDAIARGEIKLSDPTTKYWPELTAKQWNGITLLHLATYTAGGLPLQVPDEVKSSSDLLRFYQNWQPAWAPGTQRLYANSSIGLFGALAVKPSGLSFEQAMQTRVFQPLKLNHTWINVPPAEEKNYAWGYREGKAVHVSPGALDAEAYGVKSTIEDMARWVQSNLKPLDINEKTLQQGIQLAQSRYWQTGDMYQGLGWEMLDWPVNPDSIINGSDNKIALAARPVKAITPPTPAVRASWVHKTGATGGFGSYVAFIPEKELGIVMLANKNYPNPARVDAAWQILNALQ
#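 20 mM phosphate pH 7.0 + 0.01% (detergent screen) or 0.0001% Triton X-100; 5.3 nM AmpC reagent; cpd preinc 15 min RT; nitrocefin (800 uM stock) to start; A480 q20 s × 4 min; Activity was normalised to no-enzyme and no-compound control wells.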
# HCV inh = HCV inhibition; Potency, µM (doses to about 41.8 µM), hits mostly inhibitors; 3.4% of 340,000 active; Huh7.5.1 HCVcc-Cre infection, luciferase reporter, 44 h
#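 After 44 h co-culture of compound, cells and HCVcc-Cre (~0.5 moi), substrate is added for 15 min at room temperature and luciferase measured over 15 sec. Cells were seeded at 1,000/well and pre-cultured 4 h.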
# AmpC inh detg = blocks E. coli AmpC beta-lactamase in detergent assay. P00811. AmpC hydrolysis of nitrocefin, absorbance 480 nm, 0.01% Triton. Potency, µM (titrated, usually from 114 µM), usual class: inhibitors. 0.041% of 370,000 active; further: nearly all actives have a fitted effect of over 25% in size
#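 20 mM phosphate pH 7.0 + 0.01% (detergent screen) or 0.0001% Triton X-100; 5.3 nM AmpC reagent; cpd preinc 15 min RT; nitrocefin (800 uM stock) to start; A480 q20 s × 4 min; Activity was normalised to no-enzyme and no-compound control wells.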
# Pf growth 96h = P. falciparum growth inhibition at 96 hour, primary screen for plastid delayed-death inhibitors. Potency, µM (doses to about 28.7 µM), actives largely listed as inhibitors. 6.9% of 320,000 active. P. falciparum luciferase reporter growth, 96 h
#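 Delayed-death screen, second-generation endpoint: infected erythrocytes, 2% hematocrit, 0.05% parasitemia final; 96 hours at 37 C, 5% CO2; luciferase detection reagent; luminescence decrease equals reduced growth.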
# Numbers stand for hits; n = inactive; u = inconclusive; x = no result given; ! = a repeat was not active; [ ] = dose if it differs, or a comment. The call rests on the fitted dose curve; in most records, active means well fitted curve in the direction sought with a large enough effect; inconclusive means small, poorly fitted or top-dose-only effect, or another doubt; inactive means no such curve, though single readings can be large; an effect the other way counts as inactive or inconclusive.
SMILES,AMA1 RON2 block,Pf growth 48h,AmpC inh no detg,HCV inh,AmpC inh detg,Pf growth 96h
CN(C)c1ccc(CNC(=O)C2(C)Cc3c(-c4cccc(C(F)(F)F)c4)ccnc3O2)cc1 (centres undefined),25µM,x,x,x,x,x
CSc1nn(CC(=O)Nc2cc(C)ccc2C)c(N)c1S(=O)(=O)c1ccccc1,x,x,x,x,n,x
CCOC(=O)[C@H]1[C@H]2COc3ccc(OC)cc3[C@@H]2N2C(=O)CN(Cc3ccc(C)cc3)C(=O)[C@@]12C,n,10µM,n,n,n,3.7µM
O=C1CCCN1CC1CCCN(Cc2nc(COc3ccccc3)no2)C1 (centres undefined),n,n,n,n,n,15µM
O=C(Nc1ncc(Cc2ccccc2)s1)c1cccs1,n,n,n,u,u,u
CC1CCC2(CC1)NC(=O)N(CC(=O)Nc1cccc(S(=O)(=O)N3CCCCC3)c1)C2=O (centres undefined),n,x,n,25µM,x,x
O=C(Nc1cc(-c2ccccc2)[nH]n1)c1ccc(Cl)cc1,n,n,7.1µM!,u,n,n
Cn1cc(CN(C(=O)Nc2ccccc2)C2CCCCC2)c2ccccc21,x,x,x,x,n,x
Cc1ccccc1CNc1nc(N(C)C)nc2c1cnn2C,x,x,x,x,n,x
CC1=CC(C)(C)N2C(=O)C3(SCC(=O)N3c3ccc(F)cc3)c3cc(C)cc1c32 (centres undefined),u,x,n,u,n,4.1µM
O=C(O)COc1ccccc1/C=N/NC(=O)Cc1ccccc1,n,n,n,n,n,10µM
CN(C)c1ccc(NC(=O)Oc2ccccc2)cc1,u,x,n,n,n,0.15µM
O=C(CS(=O)(=O)c1ccc(Cl)cc1)Nc1nc2ccc(Br)cc2s1,x,x,x,x,n,x
COc1ccc(C[C@H]2CN3C(=NC[C@@H]3Cc3ccc(O)cc3)N2C[C@H](C)NC(=O)CCC2CCCCC2)cc1,n,2.08µM,n,n,n,0.928µM
COc1ccc(Nc2cc(C)nc3ncnn23)cc1Cl,n,u,n,n,n,u
Cc1ccc2c(COC(=O)CC3Sc4ccccc4NC3=O)cc(=O)oc2c1C (centres undefined),n[11.6 µM],n,n,n,n,n
Cc1c2cnn(CC(=O)N3CCN(c4ccccc4)CC3)c(=O)c2c(C)n1Cc1ccc(F)cc1,x,x,x,x,n,x
Cc1ccc(-n2c(=O)c3oc4ccccc4c3n(CC(=O)Nc3ccccc3)c2=O)cc1C,x,x,x,x,n,x
Cc1cnc(NC(=O)Cc2ccccc2Cl)s1,n,n,n,u,n,n
CN(C)c1cc[n+](CCC(=O)Nc2cccc([N+](=O)[O-])c2N)cc1,n,u,n,u,n,3.29µM
O=C(NCc1cccc(F)c1)c1ccc2nc(CCc3ccccc3)oc2c1,x,x,x,x,n,x
O=C(O)CCC(=O)Nc1nnc(C(F)(F)F)s1,n,n,n,n,n,n
COc1ccc(CCC(C)NCc2ccc(Cl)c(Cl)c2)cc1 (centres undefined),n,n,n,n,n,6.57µM
COC(=O)C1=CN(Cc2ccccc2)C=C(C(=O)OC)C1c1cc(F)ccc1F,n,7.38µM,n,n,u,7.38µM
CCN(C(=O)CSc1cccc[n+]1[O-])C1CCCCC1,n,x,n,n,x,x
SMILES,AMA1 RON2 block,Pf growth 48h,AmpC inh no detg,HCV inh,AmpC inh detg,Pf growth 96h
c1ccc(-c2cc(CSc3nc4ccccc4[nH]3)on2)cc1,n,n,n,3.98µM,u,x
C=Cn1cc[n+](CC(=O)c2ccc(-c3ccccc3)cc2)c1,n,1.5µM,n,u,n,u
CC1Cc2ccccc2N1CC(=O)Nc1ccc2c(c1)OCCCO2 (centres undefined),n,u,n,n,n,11.7µM
CC1=C(C#N)C(c2ccccc2)C2=C(N1)c1ccccc1C2=O (centres undefined),n,u,n,u,u,14.7µM
O=c1[nH]c2cc3c(cc2cc1C(c1nnnn1Cc1ccccc1)N1CCCCCC1)OCCO3 (centres undefined),n,x,n,n,u,u
CCCc1cc(=O)[nH]c(Nc2ccccc2O)n1,x,x,x,x,n,x
O=C(NCc1ccc(Cl)cc1)C1CCCN(c2ncnc3onc(-c4ccc(F)cc4)c23)C1 (centres undefined),x,x,x,x,n,x
CC1CC(N(C(=O)c2ccco2)c2ccccc2)c2ccccc2N1C(=O)c1ccco1 (centres undefined),n,x,n,n,u,u
CC(C)(C)OC(=O)N1CCC(c2c(C(=O)NCc3ccco3)cnn2-c2ccc(F)cc2F)CC1,x,x,x,x,n,x
COc1cc([C@H]2c3[nH]c4ccccc4c3C[C@H]3C(=O)N4[C@@H](c5cc(OC)c(OC)c(OC)c5)c5[nH]c6ccccc6c5C[C@H]4C(=O)N23)cc(OC)c1OC,n,0.41µM,n,n,n,0.47µM
COc1ccc(C(=O)Nc2ccc(Cn3ccnc3)cc2)cc1OC,n,n,n,u,u,10µM
Cc1ccc(/C=N/N2CCN(Cc3ccc(C)cc3)CC2)cc1,n,n,n,n,n,n
Cn1c(-c2cccs2)[n+](C)c2ccccc21,n,1.04µM,n,11.2µM,n,n
CCc1ccc(CC2S/C(=C(\C#N)C(C)=O)NC2=O)cc1 (centres undefined),n,u,n,n,n,2.9µM
